# Test results published in PubChem BioAssay (NCI).
# Compounds without any hit were thinned out: in the full panel of roughly 83,000, 20% have a hit.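 Testing used 96-well plates and a 48-hour single-concentration exposure. Example: -40 means 40% of the starting cells died.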 A number with no mark means an inactive call. Calls of active or inactive are those of the source. Rule for the calls: active = growth percent below 10; inactive = the rest.
# System: HL-60(TB) leukemia
# Assay: NCI-60 one-dose screen, 48 h (100 = growth as untreated, 0 = no growth, -100 = all killed)
# Conditions: 10 µM unless noted
row,Compound,growth
1,O=C(CSc1nnc(-c2cc3c([nH]c4ccccc43)c(-c3cccc(O)c3)n2)n1-c1ccccc1)c1ccccc1,56.2%
2,COc1c(Cl)c2c(c(OC)c1OC)-c1ccc(SC)c(=O)cc1[C@@H](NC(=O)OCC(F)(F)F)CC2,-35.4% (active)
3,COc1ccc2nc(-c3ccccc3)cc(C(C)=O)c2c1,84.8%
4,O=C(CBr)CN1C(=O)c2ccccc2C1=O,103%
5,COc1nc2c(c(=O)[nH]1)C(c1ccc(Oc3ccnc4cc(Cl)ccc34)c(OC)c1)C=C(c1cc(OC)c(OC)c(OC)c1)N2 (stereo not given),97.9%
6,Cc1ccc2c(n1)C(=O)c1[nH]c3ccccc3c1C2=O,67.8%
7,COc1ccc(C2=CC(c3cc(OC)c(OC)c(OC)c3)n3ncnc3N2)cc1 (stereo not given),-29.9% (active)
8,Nc1c(C(=O)Nc2cccc3cnccc23)sc2nc3c(cc12)CN(Cc1ccccc1)CC3,101%
9,Cc1c(C)c2c(c(C)c1OC(=O)CCC(=O)[O-])CCC(C)(CCCCCCCCCCC[P+](c1ccccc1)(c1ccccc1)c1ccccc1)O2 (stereo not given),-35.2% (active)
10,Cc1nc2sc(C(=O)Nc3ccccc3Cl)c(N)c2cc1C(C)O (stereo not given),58.8%
11,O=C1C=C(c2ccccc2)C(O)(c2ccccc2)C1 (stereo not given),85.2%
12,C=CCN1CCCC1=O,47.1%
13,COc1nc2ccc(C)cc2cc1/C=[N+](\[O-])c1ccccc1,80.3%
14,CCNCC(=O)Nc1ccc(C(=O)OCC)cc1,88.6%
15,CCOC(=O)Sc1ncnc2nc[nH]c12,2.99% (active)
16,Cc1nnc(/N=C2\NC(=O)/C(=C/c3ccsc3)S2)s1,102%
17,CN(C)CC1C(=O)O[C@H]2[C@H]1CC/C(COC(=O)NCc1ccc(Cn3c(=O)sn(CCCI)c3=O)cc1)=C\CC[C@@]1(C)O[C@@H]21 (stereo not given in full),-36.5% (active)
18,Cc1ccc(-c2c3c(N)nc(-c4ccncc4)nc3nc3c2c(C)nn3-c2ccccc2)cc1,97%
19,COc1ccc(Nc2ncc(C(N)=O)c(NCCCNC(=O)C3CCC3)n2)cc1,46.6%
20,COc1ccc(C(=O)Nc2nc(-c3ccc(Cl)cc3)cs2)cc1,105%

row,Compound,growth
1,Clc1nc(Cl)c2c(ncn2C/C=C\Cn2cnc3c(Cl)nc(Cl)nc32)n1,-80.7% (active)
2,C=CC(=O)N(C)[C@H]1C[C@H]2OC(C)(C1OC)n1c3ccccc3c3c4c(c5c6ccccc6n2c5c31)C(=O)NC4 (stereo not given in full),-11.2% (active)
3,C=C(C)[C@@H]1CC[C@]2(COC(C)=O)CC[C@]3(C)[C@H](CC[C@@H]4[C@@]5(C)CCCN(C(C)=O)C(C)(C)[C@@H]5CC[C@]43C)[C@@H]12,-29.2% (active)
4,CC(Sc1ccccc1)C(=O)O (stereo not given),143%
5,CCCCCC(C)(CC(=O)O)CC(=O)O,90.5%
6,CC(C)[C@@H]1C=C2CC[C@H]3[C@](C)(CN)CCC[C@]3(C)[C@H]2CC1,70.1%
7,Cc1noc(C)c1CSc1ccccc1C(=O)N1CCN(c2cccc(C(F)(F)F)c2)CC1,74.4%
8,COc1cc(OC)c2cc(C(=O)c3ccc(C#N)cc3)c(=O)oc2c1,97.4%
9,C=C(C)C(=O)Nc1ccc(NC(C)C)cc1,129%
10,Nc1cc(C(F)(F)F)c(-c2cc(N3CCOCC3)nc(N3CCOCC3)n2)cn1,-41.3% (active)
11,N#C/C(=C1C=C/C(=N/O)C(Cl)=C/1)c1ccc(Cl)cc1,61.1%
12,CC/C=C\C[C@H](O)C/C=C1/C(=O)C=C[C@@H]1C/C=C\CCCC(=O)NC(C)C,-28.2% (active)
13,CCN1C(=O)N(CC)C2Nn3c(s/c(=C\c4cccc(F)c4)c3=O)=NC21 (stereo not given),38.6%
14,O=[N+]([O-])c1ccc(-c2nc(N(CCO)CCO)c3ccccc3n2)o1,-11.1% (active)
15,Cc1cc(C)c(C(=O)OC(C)CNC2CCCCC2)c(C)c1 (stereo not given),87.5%
16,NC(N)=N/N=C(\c1ccccc1)C(O)c1ccccc1 (stereo not given),96.7%
17,COc1ccc(C(=O)/C=C/c2cccnc2Nc2cc(OC)c(OC)c(OC)c2)cc1,-23.2% (active)
18,O=c1cc(N2CCOCC2)oc2c(-c3ccc4c(c3)OCCO4)csc12,4.41% (active)
19,COc1ccc(-c2nc(SCCC(C)C)nc(N/N=C(/C)c3ccc(C)cc3)c2C#N)cc1,89.8%
20,CN(Cc1ccccc1)Cc1ccc([N+](=O)[O-])cc1I,85%
